Screening results deposited in PubChem by several laboratories.
GalR3 antag: antagonists of human GalR3; inhibition, % at 3 µM; AID 651719; 360,000 tested, 0.44% active; O60755; HEK293 GalR3-CNG cAMP membrane potential fluorescence; galR3 body fused to GalR1 C-terminus;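 active = inhibition above the screen-wide average plus 3 SD, cut at about 13% in these data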;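 also: forskolin and galanin both at EC90 stimulate the cells; cAMP rise reported by CNG channel membrane potential dye signal; 0% = forskolin plus galanin with DMSO and 100% = forskolin alone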
Target sequence (O60755 1-299 limits assumed): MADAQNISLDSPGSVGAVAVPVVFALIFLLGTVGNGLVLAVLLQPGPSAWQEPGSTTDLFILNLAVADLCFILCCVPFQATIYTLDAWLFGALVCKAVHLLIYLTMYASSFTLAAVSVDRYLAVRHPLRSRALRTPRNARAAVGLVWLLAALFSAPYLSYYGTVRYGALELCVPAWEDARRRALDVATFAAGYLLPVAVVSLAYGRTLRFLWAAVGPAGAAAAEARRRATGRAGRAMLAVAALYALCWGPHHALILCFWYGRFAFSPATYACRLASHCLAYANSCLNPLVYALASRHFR
GAA850 FXN act: increases GAA850 frataxin promoter reporter activity | HEK293 lucGAA850 FXN promoter luciferase reporter, 24 h; percent of 10 µM SAHA response | 360,000 tested, 0.56% active | activation, % at 6 µM | AID 540364;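 active = activation above the average of all compounds screened plus 3 SD, cutoff fixed separately per campaign, cut at about 7.5% in these data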;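 also: 0% = DMSO wells and 100% = 10 µM SAHA wells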
Hsp70 act: switches on Hsp70 transcription. HeLa Hsp70 promoter luciferase reporter, luminescence; scaled: vehicle 0, proteasome-inhibitor control 100%. activation, % at 10 µM. 200,000 tested, 0.04% active. AID 1203;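 active = activation above the mean across all tested compounds plus 3 SD, cutoff set per campaign, cut at about 5.5% in these data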;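 also: 100% = MG132 at 30 µM as the positive control and 0% = DMSO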
HIF act: HIF pathway transcriptional activation; 300,000 tested, 0.32% active; AID 1910; U2OS HRE-luciferase reporter, luminescence; normalized: DMSO 0%, desferrioxamine 100%; activation, % at 7.5 µM (by protocol);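 active = mean activation of at least 10% of the iron chelator positive control signal, with at least half of replicates also reaching 10%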
SMARCA2 activ: SMARCA2 function activation, primary screen | MG213 cells, MMTV-luciferase reporter, dexamethasone, overnight | 370,000 tested, 1% active | activation, % at 9.1 µM | AID 652017; in the data active = activation above about 7.8%;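 also: 0% = vehicle wells and 100% = reference activator wells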
SMARCA2 conf: SMARCA2 activation, confirmation screen | shares compounds with SMARCA2 activ | activation, % at 9.1 µM | 3,500 tested, 30% active | MG213 cells, MMTV-luciferase with dexamethasone, luminescence, overnight; MG213 cells expressing E1A, Rb sequestered; DMSO wells 0%, reference activator 100% | AID 652260;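 active = activation above its plate's cutoff, the mean activation of tested wells plus 3 SD, cut at about 7.9% in these data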
GAL4-VP16 Luc: counter-screen for SMARCA2 activators: GAL4-VP16 luciferase reporter activation; activation, % at 9.1 µM; HEK293 GAL4-VP16 pG5luc reporter, luciferase luminescence; scaled: DMSO wells 0%, SAHA wells 100%; AID 686939; shares compounds with SMARCA2 activ; 3,500 tested, 41% active;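 active = activation above the solvent-only control well mean plus 3 SD, averaged across control plates, cut at about 5.2% in these data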
Starred values were filed as active, the others as inactive; · = no result shown. In the library only some 2.2% were active in any assay of this set; here they are far more common.

SMILES	GalR3 antag	GAA850 FXN act	Hsp70 act	HIF act	SMARCA2 activ	SMARCA2 conf	GAL4-VP16 Luc
O=Cc1ccc(OCC(=O)N2CCc3ccccc32)c(Br)c1	-5.9	2.3	·	·	-1.0	·	·
CC(C)COc1ccc(-c2nnn(CC(=O)N3CCCC3)n2)cc1	-4.0	3.2	0.3	0.5	9.9*	5.8	8.2*
C=CCN1C(=O)[C@H](CC(=O)NCCCCc2ccccc2)[C@@]2(C(=O)OCC)CCCC=C12	·	·	·	·	-1.7	·	·
COC(=O)C1=C(C)OC(N)=C(C#N)C1c1c(C)nn(-c2ccccc2)c1Cl (stereo not given)	-5.7	4.1	-0.1	-0.6	11.3*	-0.6	1.1
Cc1oc(-c2ccc(Cl)cc2)cc1C(=O)O	-5.2	1.6	·	1.0	4.0	·	·
O=[N+]([O-])c1ccc(/C=N/N=C/c2ccc([N+](=O)[O-])o2)o1	-2.7	-10.9	-0.1	·	19.1*	-13.8	-1.8
CCOC(=O)c1ccc(NC(=S)N(CCN(C)C)C(C)c2ccncc2)cc1 (stereo not given)	-8.0	1.7	·	-0.2	11.3*	-2.3	-0.8
CCN(CC(=O)Nc1ccc2c(c1)OCCO2)C(=O)/C=C/c1ccccc1	-6.3	0.1	-0.1	1.1	6.5	·	·
Cc1ccc(N=C2NC(=O)/C(=C/c3cccs3)S2)cc1C	-0.5	3.9	-0.4	1.0	2.9	·	·
CCOC(=O)[C@@]12CCCC=C1N(CCc1ccc(Cl)cc1)C(=O)[C@H]2CC(=O)NCC12CC3CC(CC(C3)C1)C2	·	·	·	·	-4.6	·	·
O=C(NCCCn1ccnc1)C(=O)NCC(c1ccco1)N1CCN(c2ccccc2)CC1 (stereo not given)	-3.6	2.3	-0.2	0.2	-1.1	·	·
CCCCCOC(=O)NCC(O)c1ccccc1 (stereo not given)	-2.4	4.4	0.2	1.2	12.9*	7.8	11.3*
CCC(=O)Nc1nnc(CCc2ccccc2)s1	-0.1	3.7	-0.3	0.0	-0.3	·	·
Cc1ccc(-c2cc(-c3nnc(SCC(=O)Nc4nccs4)n3N)[nH]n2)cc1	·	·	·	·	2.0	·	·
CCOC(=O)c1c(C)oc2c1cc(O)c1ccccc12	-0.4	6.7	0.2	2.6	8.1*	9.8*	12.9*
COc1cccc(C=NNc2ccc([N+](=O)[O-])cn2)c1OC	-6.7	2.1	·	·	8.3*	7.2	3.1
O=C(Nc1ccc(NC(=O)c2ccccc2F)cc1)c1cccs1	1.6	1.9	·	·	8.8*	4.8	7.7*
Cc1cccc(CNC(=O)c2cc(S(=O)(=O)N3CCOCC3)cn2C)c1	-10.2	1.1	·	-0.1	13.6*	2.0	0.7
CCCCCn1c(=O)[nH]c2cc(C(=O)NC3CCN(Cc4ccccc4)CC3)ccc2c1=O	-9.2	1.0	·	-1.1	0.3	·	·
CCCOc1ccc(C2C3=C(Nc4nc(N)[nH]c(=O)c42)c2ccccc2C3=O)cc1 (stereo not given)	-4.5	-0.8	·	-0.3	-4.0	·	·
CC(=O)N1c2ccccc2N=C(c2ccc3c(c2)OCO3)C1C(=O)NCc1ccccc1 (stereo not given)	-4.3	·	·	·	10.8*	6.5	0.6
Nc1nc(Cl)nc2c1ncn2[C@@H]1O[C@H](CO)[C@@H](O)[C@@H]1F	·	·	·	·	0.7	·	·
COc1ccc(S(=O)(=O)Nc2ccc(N3CCOCC3)cc2)cc1	-8.6	0.4	·	-0.4	-0.1	·	·
CCn1c(=O)n(CC(=O)N2CCOCC2)c(=O)c2ccccc21	·	·	·	·	-3.7	·	·
C[C@H](NS(=O)(=O)c1ccc2c(c1)OCCCO2)C(=O)N1CCN(Cc2ccc(C#N)cc2)CC1	-1.6	1.4	·	·	8.8*	-3.6	1.4
CCOc1ccc(C2C3=C(Nc4nc(N)[nH]c(=O)c42)c2ccccc2C3=O)cc1 (stereo not given)	-8.6	0.6	-0.4	-1.2	13.7*	-0.5	0.5
O=C(COC(=O)/C=C/c1ccc(Cl)cc1Cl)NCC1CCCO1 (stereo not given)	-2.2	1.6	·	·	8.7*	1.8	-0.2
CCn1c(SCC(N)=O)nc2ccccc2c1=O	-1.2	3.6	-0.2	0.4	8.0*	-1.9	-0.1
O=C(Nc1cccnc1)c1cc(-c2cc(Cl)ccc2O)n[nH]1	-0.2	5.2	·	3.7	11.4*	9.6*	9.9*
